# Hit rate of the full screen: of about 290,000 compounds, about 27,000 (9.3%) were called active. Rule as the data show it: active = inhibition mostly above about 28% (no sharp cut-off); inactive = mostly below about 43%. This excerpt belongs to a sample that is enriched for actives.
# Experiment: A qHTS for Small Molecule Inhibitors of Shiga Toxin; also: 0% is about no effect
# Conditions: Vero cells, Shiga toxin protein synthesis inhibition reporter; at 38.7 µM, stronger effect = higher value
row,SMILES,inhibition
1,O=C(CN1CCN(c2cccc(Cl)c2)CC1)Nc1ccc(S(=O)(=O)N2CCOCC2)cc1,-9.51% (inactive)
2,Cc1c(C(=O)N2CC(C)OC(C)C2)sc2nc(-c3ccccc3)cn12 (stereo not drawn),64.7% (active)
3,COc1ccc(CNC(=O)C2CCN(C(=O)c3ccccc3)CC2)cc1,-21.8% (inactive)
4,CNc1nc(Nc2ccc(C)c(Cl)c2)nc(N)c1[N+](=O)[O-],68.3% (active)
5,COc1ccccc1S(=O)(=O)c1c(C)cc(C)[nH]c1=O,-2.84% (inactive)
6,Cc1ccc(N2NC(=O)/C(=C/C=C/c3ccco3)C2=O)cc1C,20.9% (inactive)
7,COc1cc(C(=O)NCC2(c3ccccc3)CCCC2)ccc1OC(C)C,4.68% (inactive)
8,CCCn1nnc(NC(=O)COc2ccc(CC)cc2)n1,3.59% (inactive)
9,O=C(Nc1ccc2ccccc2c1)Nc1ccc2snnc2c1,1.94% (inactive)
10,CCOC(=O)c1nc(-c2ccc3c(c2)OCO3)[nH]c1C,41% (active)
11,CC(C)N(C(=O)Cn1cc(S(=O)(=O)CC(=O)N2CCOCC2)c2ccccc21)C(C)C,-3.05% (inactive)
12,Cc1ccc(S(=O)Cc2ccc(C(=O)N3CCN(C4CCCCC4)CC3)o2)cc1 (stereo not drawn),-3.36% (inactive)
13,CC(C)CNC(=O)COC(=O)/C=C/c1ccco1,-5.59% (inactive)
14,COc1cccc(CN(C)C(=O)CC23CC4CC(CC(C4)C2)C3)c1OC,-11.5% (inactive)
15,Cc1cc(O)c(NC(=O)c2ccc(C)c([N+](=O)[O-])c2)cc1C,57.7% (active)
16,O=C(Nc1ccc(N2CCOCC2)c(Cl)c1)c1ccc(S(=O)(=O)N2CCOCC2)cc1,-13.3% (inactive)
17,CC(C)(CCl)C(=O)Nc1ccc(Sc2ccc(F)cc2)cc1,83% (active)
18,CCc1ccc(NC(=O)COC(=O)c2cccs2)cc1,51.4% (active)
19,Cc1cc(NC(=O)CSc2nc(=O)cc(N)n2-c2ccc(F)cc2)no1,9.91% (inactive)
20,CC(=O)c1ccc(NC(=O)CSC(=S)N2CCCC2)cc1,-2.78% (inactive)
21,O=C(COc1ccc2oc3c(c2c1)CCCC3)Nc1ccccn1,57.2% (active)
22,COc1ccc(C2/C=C\CN(C(=O)c3ccc(C)cc3)C(Cc3ccccc3)C(=O)N2Cc2ccc(F)cc2)cc1 (stereo not drawn),16.3% (inactive)
23,CCCn1c(=N)n(CC(=O)c2ccc(Cl)c(Cl)c2)c2ccccc21,-3.46% (inactive)
24,O=C(C1=C(O)C(=O)N(c2ncccn2)C1c1cccs1)c1ccco1 (stereo not drawn),-18.4% (inactive)
25,Cc1cc(NC(=O)CCC(=O)N(CC(=O)NCC2CCCO2)c2ccccc2)no1 (stereo not drawn),-9.61% (inactive)

row,SMILES,inhibition
1,Cc1ccc(NC(=O)c2ccccn2)cc1S(=O)(=O)N1CCOCC1,28% (inactive)
2,Cn1c(NC(=O)c2ccc3c(c2)OCO3)cc(=O)n(C)c1=O,-7.32% (inactive)
3,Cn1c(=O)oc2cc(S(=O)(=O)NCCC(=O)NCc3ccccc3Cl)ccc21,-2.59% (inactive)
4,Cc1cc(NC(=O)CSc2nc3c(cc2C#N)CCCCC3)no1,78.8% (active)
5,CCC(C(=O)Nc1ccc2c(c1)OCCO2)c1ccccc1 (stereo not drawn),34.4% (inactive)
6,N#CC(=C1CCCC1)c1nc(-c2ccc(Cl)cc2)cs1,50.4% (active)
7,CC(C)(C)c1csc(NC2=NS(=O)(=O)c3ccccc32)n1,97.3% (active)
8,COCCNC(=O)CSc1nc2sccc2c(=O)n1-c1ccccc1,-4.95% (inactive)
9,O=C(Nc1nnc(-c2ccccc2)o1)c1cc(-c2cccs2)nc2ccccc12,-9.05% (inactive)
10,NC(=O)C1CCN(CC(O)CSc2ccc(F)cc2)CC1 (stereo not drawn),2.41% (inactive)
11,CCCCSc1nc2ccccc2[nH]1,79.8% (active)
12,Cc1ccc(-n2ncc3c2CCCC3NC(=O)c2cnccn2)cc1C (stereo not drawn),5.12% (inactive)
13,CCOC(=O)c1cc(C(=O)Nc2ccc(S(=O)(=O)Nc3ccc(OC)cc3)cc2)nn1C,5.33% (inactive)
14,CCN(CC)c1ccc(/C=N/NC(=O)CNC(=O)c2cccs2)cc1,42.1% (active)
15,Cc1ccc(NC(=O)CN(C)C(=O)COC(=O)C(C)(C)Oc2ccc(Cl)cc2)cc1,-9.8% (inactive)
16,CCN(CC(=O)N1CCCC1)S(=O)(=O)c1ccc(F)cc1,-4.28% (inactive)
17,CC(=O)c1cccc(NC(=S)N2CCCC2)c1,12.2% (inactive)
18,CCNC(=O)COC(=O)CCNC(=O)c1cccc(C)c1,43.3% (inactive)
19,CCOC(=O)CSc1nc(N2CCOCC2)c2c(c1C#N)CC(C(C)C)OC2 (stereo not drawn),-7.43% (inactive)
20,CN1C2CCC1CC(NC(=O)c1ccc([N+](=O)[O-])cc1)C2 (stereo not drawn),-5.48% (inactive)
21,CCn1c(COc2ccccc2)nnc1SCC(=O)Nc1ccc2c(c1)OCCO2,4.75% (inactive)
22,C[C@@H]1O[C@@H](OC[C@H]2O[C@@H](Oc3cc(O)c4c(c3)O[C@H](c3ccc(O)c(O)c3)CC4=O)[C@H](O)[C@@H](O)[C@@H]2O)[C@H](O)[C@H](O)[C@H]1O,-8.25% (inactive)
23,COc1ccc(CCNC(=O)c2ccccc2-c2ccccc2C(=O)O)cc1OC,-1.45% (inactive)
24,O=C(/C=C\NCC(=O)c1ccccc1)c1ccccc1,17.6% (inactive)
25,O=C(Cc1cccs1)Nc1ccc([N+](=O)[O-])cc1,-6.19% (inactive)

row,SMILES,inhibition
1,CCOc1ccc(S(=O)(=O)NCCCn2ccnc2)cc1NC(C)=O,-15.3% (inactive)
2,CS(=O)(=O)N(CC(=O)N1CCN(c2cccc(Cl)c2)CC1)c1ccccc1,-4.1% (inactive)
3,COc1ccc(N2CCN(C(=O)c3ccccc3NC(=O)C3=C(C)OCCS3)CC2)cc1,-21.3% (inactive)
4,CC(C)c1ccc(S(=O)(=O)NC2CCCC2)cc1,-8.49% (inactive)
5,COc1ccc(CC(=O)N/N=C(\C)c2ccccn2)cc1,-0.965% (inactive)
6,CCCc1cc(=O)oc2c(C)c(OCC(=O)Nc3ccccn3)ccc12,97.8% (active)
7,c1csc(-c2cn3c(n2)SCC3)c1,16.5% (inactive)
8,O=C(NCCc1ccc(Cl)cc1)c1cccc(N2CCCC2=O)c1,73.4% (active)
9,COc1cccc(OC)c1C(=O)N1CCN(Cc2cccnc2)CC1,11.9% (inactive)
10,CCOCCOC(=O)C1=C(C)NC(=O)NC1c1ccc2c(c1)OCO2 (stereo not drawn),-11.9% (inactive)
11,C=CCN(C(=O)Nc1ccc2c(c1)nc(C)n2C)c1ccccc1,46.7% (active)
12,Cc1ccc(CC2CC(=O)N(c3cc(C)ccc3C)C2=O)cc1 (stereo not drawn),-11.4% (inactive)
13,CCc1c(C)sc(NC(=O)/C=C/c2ccc3c(c2)OCO3)c1C(=O)OC,-7.04% (inactive)
14,O=C(Nc1ccc2nc3n(c(=O)c2c1)CCCCC3)c1ccccc1Cl,40.7% (inactive)
15,O=C(CN(C(=O)c1csnn1)c1cccc(Cl)c1)NC1CCCC1,13.6% (inactive)
16,CC1(c2ccc(Cl)cc2)NC(=O)N(CC(=O)c2ccc3c(c2)OCO3)C1=O (stereo not drawn),1.96% (inactive)
17,Cc1coc2c1c(C)cc1oc(=O)c(CC(=O)NCC(=O)N[C@H](C(=O)O)C(C)C)c(C)c12,-15% (inactive)
18,O=C1Nc2cc(C(=O)N3CCN(c4ccc(F)cc4)CC3)ccc2NC1CSCc1cccc(F)c1 (stereo not drawn),-13.8% (inactive)
19,O=C(CCS(=O)(=O)c1ccc2c(c1)NC(=O)CS2)NCc1ccccc1Cl,5.67% (inactive)
20,COc1cccc(Nc2nc(N)c([N+](=O)[O-])c(NCc3ccco3)n2)c1,45.8% (inactive)
21,COc1ccc(C2CC(c3cccs3)=Nc3ccccc3S2)cc1OC (stereo not drawn),41.1% (active)
22,Cc1c(/C=N\NC(=O)c2cc3ccccc3o2)c2ccccc2n1C,33.2% (inactive)
23,O=C(NCc1ccccc1Cl)C1CCCO1 (stereo not drawn),19.8% (inactive)
24,CCCN1C2CCCC1CC(NC(=O)c1cccc(OC)c1)C2 (stereo not drawn),12.9% (inactive)
25,CCOc1cc(/C=N/NC(=O)c2cc(-c3ccccc3)nc3ccccc23)ccc1O,46.8% (active)

row,SMILES,inhibition
1,CC1(C)Cc2c(cnn2-c2cccc(F)c2)C(NC(=O)c2cc[n+]([O-])cc2)C1 (stereo not drawn),-5.88% (inactive)
2,Cc1occc1C(=O)Nc1nnc(-c2ccncc2)s1,28.4% (inactive)
3,Cc1sc2ncn(CC(=O)NCCN(C)C)c(=O)c2c1S(=O)(=O)N1CCC(C)CC1,106% (active)
4,COc1cc(/C=N\NC(=O)CNC(=O)c2cccc([N+](=O)[O-])c2)ccc1O,-6.08% (inactive)
5,COC(=O)c1cc(NC(=O)C2C3C=CC(C3)C2C(=O)O)cc(C(=O)OC)c1 (stereo not drawn),-19% (inactive)
6,O=C(CSc1n[nH]c(=O)n1-c1ccccc1)Nc1ccccc1C(F)(F)F,-2.01% (inactive)
7,Cc1cc(-n2cnc(-c3cn(C)nc3C)n2)no1,52.5% (active)
8,O=C(N=C1SC2CS(=O)(=O)CC2N1c1cc(Cl)ccc1Cl)C1CC1 (stereo not drawn),-4.57% (inactive)
9,COC(=O)c1sccc1NC(=S)Nc1ccc(C)cc1,39.9% (active)
10,CN1/C(=C\C(=O)c2oc3ccccc3c2N)C(C)(C)c2ccccc21,14.5% (inactive)
11,CCOC(=O)N1CCN(C(=O)COCc2cc(-c3ccc4c(c3)OCO4)on2)CC1,-7.65% (inactive)
12,CC(=O)Nc1ccc(NC(=O)CSc2nnnn2-c2ccccc2F)cc1,61.1% (inactive)
13,C/C(=N/OC(=O)c1ccc(Br)cc1)c1ccc(C)cc1,6.54% (inactive)
14,Cc1cc(=O)oc2cc(OCC(=O)N3CCN(c4ccc(F)cc4)CC3)c(Cl)cc12,-2.97% (inactive)
15,COc1ccc(COCC(O)CN2CCC(C(N)=O)CC2)cc1 (stereo not drawn),18.1% (inactive)
16,COc1ccc(/C=C(/CC(=O)Nc2ccc(C)cc2)c2nc3ccccc3s2)cc1,19.4% (inactive)
17,CC1=C(C(=O)OCC2CCCCC2)C(c2ccc(F)cc2)NC(=O)N1 (stereo not drawn),-7.87% (inactive)
18,CCCNC(=O)N1CCC(c2ccc3c(c2)OCO3)CC1,-2.98% (inactive)
19,NC(=O)c1oc2ccccc2c1NC(=O)CS(=O)(=O)c1ccccc1,12.2% (inactive)
20,O=C(Cc1cccs1)N1CCCC(c2nc(-c3ccc(S(=O)(=O)N4CCCC4)cc3)no2)C1 (stereo not drawn),-10.3% (inactive)
21,O=C(CC1N=C2c3ccccc3N=C(SCc3ccccc3Cl)N2C1=O)NCc1ccco1 (stereo not drawn),38.1% (active)
22,O=C(c1cccc([N+](=O)[O-])c1)N1CCN(C(=O)c2ccco2)CC1,-3.08% (inactive)
23,C/C(=N\NS(=O)(=O)c1ccc(Br)cc1)c1cccs1,-4.11% (inactive)
